From PubChem BioAssay (Tox21)
Where “and” joins values, the source holds several entries; their conditions need not be identical. Identical values can stand only once. Results filed as inconclusive are left out. Calls of active or inactive are those of the source. Calls follow the shape of the dose curve; as a rule, active = well fitted curve in the direction sought with a large enough effect in the repeat runs; inconclusive = weak or mixed curves; inactive = no such curve, though single readings can be large; an effect the other way counts as inactive or inconclusive.

Legend:
[1] = qHTS RealTime-Glo MT Cell Viability Assay in HEK293 cells - 16 hour (AID 1224872); also: nearly all actives have a fitted effect of over 50% in size; also: potency is read from the fitted curve at half-maximal effect; as to activity change, negative = cytotoxicity: top concentration of the series differs between compounds
Method in brief: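 Tox21 10K qHTS, HEK293, 600 cells/well, RealTime-Glo reagent co-dispensed with cells; 5 h preincubation, compound by pintool, 37 C, luminescence at 0–40 h.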

[2] = qHTS RealTime-Glo MT Cell Viability Assay in HepG2 cells - 8 hour (AID 1224873); also: nearly all actives have a fitted effect of over 55% in size; also: potency is read from the fitted curve at half-maximal effect
Method in brief: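 HepG2 cells (600/well) mixed with RealTime-Glo MT reagent, settled 5 h at 37 C/5% CO2 before compound addition. Nonlytic NanoLuc luminescence from viable-cell prosubstrate reduction read repeatedly during 40 h treatment at 37 C.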

[3] = qHTS RealTime-Glo MT Cell Viability Assay in HEK293 cells - 40 hour (AID 1224874); details: RealTime-Glo luminescence; max response: hits give low values; also: nearly all actives have a fitted effect of over 50% in size; also: potency is read from the fitted curve at half-maximal effect
Method in brief: (§1)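 600 HEK293 cells per well, dispensed already mixed with RealTime-Glo MT reagents. Compound dosing came 5 h later. The same wells were read for luminescence at 0, 8, 16, 24, 32 and 40 h of exposure at 37 C.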

[4] = A CellTox Green Cytotoxicity Assay to monitor cytotoxicity in HEK293 cells - 24 hour (AID 1224875); also: nearly all actives have a fitted effect of over 45% in size; also: potency is read from the fitted curve at half-maximal effect; as to activity change: series mostly up to about 77 µM
Method in brief: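 Dead-cell fluorescence measured kinetically: asymmetric cyanine dye, HEK293, 600 cells/well, 5 h settle, 23 nL cpd/DMSO, 37 C, reads 0–40 h every 8 h.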

[5] = A CellTox Green Cytotoxicity Assay to monitor cytotoxicity in HepG2 cells - 16 hour (AID 1224876); also: nearly all actives have a fitted effect of over 45% in size; also: potency is read from the fitted curve at half-maximal effect
Method in brief: (§2)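 First, HepG2 cells (600/well) mixed with reagent were plated; second, after 5 h at 37 C they received compounds via pintool; third, fluorescence was measured at 0 h through 40 h at 8 h intervals.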

[6] = qHTS RealTime-Glo MT Cell Viability Assay in HepG2 cells - 32 hour (AID 1224877); also: nearly all actives have a fitted effect of over 55% in size; also: potency is read from the fitted curve at half-maximal effect
Method in brief: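 Cells + NanoLuc/prosubstrate dispensed (600 cells/well) → 5 h at 37 C/5% CO2 → compounds in DMSO transferred → 40 h incubation at 37 C, luminescence read at 0, 8, 16, 24, 32, 40 h.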

[7] = A CellTox Green Cytotoxicity Assay to monitor cytotoxicity in HepG2 cells - 24 hour (AID 1224878); also: nearly all actives have a fitted effect of over 45% in size; also: potency is read from the fitted curve at half-maximal effect
Method in brief: as §2

[8] = A CellTox Green Cytotoxicity Assay to monitor cytotoxicity in HepG2 cells - 40 hour (AID 1224879); also: nearly all actives have a fitted effect of over 40% in size; also: potency is read from the fitted curve at half-maximal effect
Method in brief: as §2

[9] = qHTS RealTime-Glo MT Cell Viability Assay in HEK293 cells - 0 hour (AID 1224880); also: top concentration of the series differs between compounds; nearly all actives have a fitted effect of over 45% in size
Method in brief: as §1
% is scaled to controls: 0 for no effect and ±100 for the full control effect.

CC(C)CCCCCOC(=O)CCS
inactive: Potency [1] | Potency [2] | max response [3] 0.648% | Potency [4] | Potency [5] | Potency [6] | Potency [7] | Potency [8] | Potency [9]

CN1CCN(Cc2cc(-c3ccc4[nH]c(=O)oc4c3)co2)[C@@H](c2ccc(F)cc2)C1
active: Potency [3] 26.5 µM | Potency [7] 42 µM | Potency [8] 42 µM
inactive: Potency [2] | Potency [9]

COc1ccc2cc1Oc1ccc(cc1)C[C@H]1c3c(cc4c(c3Oc3cc5c(cc3OC)CCN(C)[C@@H]5C2)OCO4)CCN1C
inactive: Potency [9]
active: Potency [3] 6.74 µM | Potency [5] 19 µM | Potency [6] 23.9 µM | Potency [7] 23.9 µM | Potency [8] 21.3 µM

CCOC(=O)c1ccc(C2CCC(NC[C@H](O)COc3ccc(O)c(NS(C)(=O)=O)c3)CC2)cc1 (some centres not stated)
active: Potency [1] 20.2 µM | Potency [3] 20.2 µM | Potency [6] 45.2 µM | Potency [7] 50.7 µM | Potency [8] 45.2 µM
inactive: Potency [9]

CCO[C@@H]1O[C@H](C(COCc2ccccc2)OCc2ccccc2)[C@H](OCc2ccccc2)[C@H]1O (some centres not stated)
inactive: Potency [4] | Potency [5] | Potency [7] | Potency [9]

CCCc1ccc(OCC(=O)N2CCN(C(=O)COc3ccc(CCC)cc3OC)CC2)c(OC)c1
active: Potency [1] 9.52 µM | Potency [3] 8.49 µM | Potency [7] 26.8 µM | Potency [8] 21.3 µM
inactive: Potency [4] | Potency [9]

CC(C)(C)c1csc(-c2cc3cc(OCc4ccccc4CC(=O)O)ccc3o2)n1
inactive: Potency [6] | Potency [9]
active: Potency [3] 38.9 µM | Potency [4] 54.9 µM | Potency [5] 54.9 µM | Potency [7] 54.9 µM | Potency [8] 54.9 µM

Oc1cc(Cl)cc(Cl)c1Cl
inactive: Potency [2] | Potency [5] | Potency [6] | Potency [7] | Potency [8] | Potency [9]

O=C1CCc2ccc(OCCCCN3CCN(c4cccc(Cl)c4Cl)CC3)cc2N1
active: Potency [1] 10.7 µM | Potency [3] 9.52 µM | Potency [8] 26.8 µM
inactive: Potency [4] | Potency [5] | Potency [9]

Nc1cc(Cl)c(O)c(Cl)c1
inactive: Potency [1] | max response [3] -1.5% | Potency [4] | Potency [5] | Potency [6] | Potency [7] | Potency [8] | Potency [9]

Cc1cccc2cccnc12
inactive: Potency [1] | Potency [2] | max response [3] 0.538% | Potency [5] | Potency [6] | Potency [7] | Potency [8] | Potency [9]

C#Cc1ccc(-c2ccccc2F)cc1
inactive: Potency [1] | Potency [2] | max response [3] 5.33% | Potency [5] | Potency [6] | Potency [7] | Potency [9]

CN(C)CCN1CCN(c2cccc(Cl)c2)C1=O
inactive: Potency [2] | Potency [4] | Potency [5] | Potency [7] | Potency [8] | Potency [9]

CCCCCc1ccc(Cl)cc1
active: Potency [3] 15.5 µM
inactive: Potency [2] | Potency [4] | Potency [5] | Potency [6] | Potency [7] | Potency [8] | Potency [9]

O=C(c1ccc(O)c(O)c1)c1ccc(O)cc1O
active: Potency [3] 24.5 µM
inactive: Potency [1] | Potency [2] | Potency [6] | Potency [9]

COc1ccc(NC(=O)CC(C)=O)cc1
inactive: Potency [1] | Potency [2] | max response [3] 8.59% | Potency [5] | Potency [7] | Potency [8] | Potency [9]

Cc1cc(=O)oc2cc(O)cc(O)c12
inactive: Potency [1] | Potency [2] | max response [3] -8.17% | Potency [5] | Potency [6] | Potency [7] | Potency [8] | Potency [9]

Cc1cc(C(C)(C)C)c(O)c(C)c1Cn1c(=O)n(Cc2c(C)cc(C(C)(C)C)c(O)c2C)c(=O)n(Cc2c(C)cc(C(C)(C)C)c(O)c2C)c1=O
active: Potency [3] 21.9 µM
inactive: Potency [4] | Potency [5] | Potency [7] | Potency [8] | Potency [9]

OCCN1CCN(CCCN2c3ccccc3Sc3ccc(C(F)(F)F)cc32)CC1
active: Potency [3] 23.9 µM | Potency [7] 26.8 µM | Potency [8] 26.8 µM

OC1CCC(C2CCCCC2)CC1 (configuration not stated)
inactive: Potency [1] | Potency [2] | max response [3] -6.69% | Potency [4] | Potency [6] | Potency [9]
active: Potency [7] 43.6 µM

COc1cccc(OC)c1C(=O)O
inactive: Potency [1] | Potency [2] | max response [3] 0.328% | Potency [5] | Potency [6] | Potency [7] | Potency [8] | Potency [9]

Cc1ccc(-c2ccccc2)cc1
active: Potency [5] 49 µM | Potency [7] 43.6 µM | Potency [8] 43.6 µM
inactive: Potency [1] | Potency [2] | Potency [4] | Potency [6] | Potency [9]

O=C(O)CN(CCN(CC(=O)O)CC(=O)O)CC(=O)O
inactive: activity change, negative = cytotoxicity [1] 0.0628% [at 2.72 µM] | viability change, negative = cytotoxic [2] -13.2% [at 2.72 µM] | max response [3] 7.27% | activity change, negative = cytotoxic [6] 4.09% [at 2.72 µM] | activity change, negative = cytotoxicity [9] 0.0989% [at 2.72 µM]
active: Potency [5] 1.74 µM | Potency [7] 1.74 µM | Potency [8] 1.96 µM

C=C(C)C(=O)OCCCCCCCCCC
inactive: Potency [1] | Potency [2] | max response [3] 14.3% | Potency [5] | Potency [6] | Potency [7] | Potency [8] | Potency [9]

Sc1nc2ccccc2s1
inactive: Potency [1] | Potency [2] | max response [3] 15.8% | Potency [5] | Potency [6] | Potency [9]

Cl[Si](Cl)(c1ccccc1)c1ccccc1
inactive: Potency [1] | Potency [2] | max response [3] -3.91% | Potency [5] | Potency [6] | Potency [7] | Potency [8] | Potency [9]

CC1(C)CCC[C@]2(C)[C@H]3CCO[C@]3(C)CC[C@@H]12
inactive: Potency [1] | Potency [2] | max response [3] 4.7% | Potency [5] | Potency [7] | Potency [8] | Potency [9]

c1ccsc1
inactive: Potency [1] | Potency [2] | max response [3] -2.24% | Potency [4] | Potency [5] | Potency [7] | Potency [8] | Potency [9]

COc1cccc2c1C(=O)c1c(O)c3c(c(O)c1C2=O)C[C@@](O)(C(C)=O)C[C@@H]3O[C@H]1C[C@H](N)[C@H](O)[C@H](C)O1
active: Potency [1] 6.2 µM and 151 nM | Potency [2] 49.3 µM | Potency [3] 62 nM and 3 nM | Potency [6] 22 µM
inactive: Potency [5] | Potency [7] | Potency [8] | Potency [9]

CC(C)=CCC1=C(O)c2ccccc2C(=O)C1=O
active: Potency [3] 24.4 µM
inactive: Potency [2] | Potency [4] | Potency [5] | Potency [7] | Potency [8] | Potency [9]

C#C[C@]1(OC(C)=O)CC[C@H]2[C@@H]3CCC4=C/C(=N/O)CC[C@@H]4[C@H]3CC[C@@]21CC
inactive: Potency [2] | Potency [4] | Potency [5] | Potency [6] | Potency [7] | Potency [8] | Potency [9]
active: Potency [1] 23.9 µM

C#C[C@]1(OC(C)=O)CC[C@H]2[C@@H]3CCC4=C[C@@H](OC(C)=O)CC[C@@H]4[C@H]3CC[C@@]21C
active: Potency [3] 21.3 µM
inactive: Potency [2] | Potency [4] | Potency [5] | Potency [6] | Potency [7] | Potency [8] | Potency [9]

C[Si](Cl)(c1ccccc1)c1ccccc1
inactive: Potency [2] | Potency [4] | Potency [5] | Potency [6] | Potency [7] | Potency [8] | Potency [9]

CN(C)[C@@H](CCOc1cccc2ccccc12)c1ccccc1
inactive: Potency [9]

[Cu+]
inactive: Potency [1] | Potency [2] | Potency [4] | Potency [5] | Potency [7] | Potency [8] | Potency [9]
active: Potency [6] 49 µM

Cc1ccc(O)c(O)c1
inactive: Potency [2] | Potency [5] | Potency [7] | Potency [9]

CCCCCC(C)OC(=O)COc1ccc(Cl)c2cccnc12 (configuration not stated)
inactive: Potency [2] | max response [3] -19.2% | Potency [4] | Potency [5] | Potency [6] | Potency [9]

CC1=Nc2ccccc2C1(C)C
active: Potency [7] 49 µM | Potency [8] 38.9 µM
inactive: Potency [1] | Potency [2] | Potency [6] | Potency [9]

C/C=C/C=C/COC(=O)C(C)C
inactive: Potency [2] | Potency [4] | Potency [5] | Potency [9]
active: Potency [8] 43.6 µM

CNC(=O)c1ccccc1Sc1ccc2c(/C=C/c3ccccn3)n[nH]c2c1
inactive: Potency [5] | Potency [6] | Potency [7] | Potency [8]
active: Potency [3] 8.49 µM
